Measurements taken from PubChem BioAssay.
Active and inactive are the calls of the source.

Key:
[1] = compound effects on differentiated 3T3-L1 adipocyte viability – cell-based, 3T3-L1 adipocytes, calcein-AM fluorescence, 48 h, basal, profiling panel (AID 1163); settings: 3T3-L1 adipocytes viability, higher = more signal
[2] = compound effects on hepatocellular carcinoma cell viability – HepG2, calcein-AM fluorescence, 48 h, basal, profiling panel (AID 1164); settings: higher = more signal
[3] = compound effects on multiple myeloma cell viability – MM1S, calcein-AM fluorescence, 48 h, basal, profiling panel (AID 1165); settings: higher = more signal;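 note: viability of MM1S multiple myeloma cells under basal unstimulated conditions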
[4] = calcein-AM signal in unstimulated myeloma cells – cell-based, calcein-AM fluorescence, 48 h, PK04 Diversity Set, profiling panel (AID 1166); settings: RPMI8226 myeloma viability, higher = more signal;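 note: cells grown under basal conditions without added stimulus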
[5] = JC-1 mitochondrial signal, unstimulated HepG2 cells – cell-based, JC-1 fluorescence, 24 h, 100 nL compound, profiling panel (AID 1167); settings: HepG2 mitochondrial potential, higher = more signal
[6] = JC-1 mitochondrial signal, unstimulated adipocytes – cell-based, JC-1 fluorescence, 3T3-L1 adipocytes, 24 h, 100 nL compound, profiling panel (AID 1168); settings: JC-1 mitochondrial fluorescence, higher = more signal, called active from +8 up or from −8 down
[7] = JC-1 mitochondrial signal, unstimulated myeloma cells – cell-based, JC-1 fluorescence, RPMI8226, 24 h, 100 nL compound, profiling panel (AID 1169); settings: JC-1 mitochondrial potential fluorescence, higher = more signal
[8] = JC-1 mitochondrial signal, unstimulated MM1S myeloma – cell-based, JC-1 fluorescence, 24 h, 100 nL compound, profiling panel (AID 1170); settings: MM1S mitochondrial potential, higher = more signal
[9] = resazurin metabolic signal in A549 cells – cell-based, resazurin fluorescence, 24 h, PK04 Diversity Set, profiling panel (AID 1171); settings: A549 viability, higher = more signal, called active from +8 up or from −8 down
[10] = resazurin metabolic signal in HepG2 cells – cell-based, resazurin fluorescence, 24 h, PK04 Diversity Set, profiling panel (AID 1172); settings: HepG2 viability, higher = more signal
[11] = budding yeast growth changes without added modifier – OD600, strain BY4716, 24 h, basal condition, primary screen (AID 1173); settings: S. cerevisiae BY4716 growth, OD600, 24 h; higher = more signal, called active from +8 up or from −8 down
[12] = viability profiling in MM1S myeloma cells – cell-based, resazurin fluorescence, basal, 24 h, PK04 Diversity Set, profiling panel (AID 1174); settings: higher = more signal, called active from +8 up or from −8 down
[13] = molecular target: Dihydroorotate dehydrogenase (quinone), mitochondrial (Plasmodium falciparum (isolate 3D7)) (UniProt Q08210); test: inhibition of P. falciparum DHODH – biochemical, C-terminal His tag, absorbance 600 nm, primary screen (AID 1175); settings: PfDHODH enzyme, DCIP absorbance 600 nm; higher = more signal, called active from +8 up or from −8 down;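 note: recombinant parasite enzyme with a five histidine tag at its C terminus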
[14] = growth modulation of vineyard yeast isolate – strain RM11-1a, OD600, basal, 24 h, primary screen (AID 1177);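 note: cultures grown under basal conditions with no added stressor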; settings: S. cerevisiae RM11-1a growth, OD600, 24 h; higher = more signal, called active from +8 up or from −8 down
[15] = growth of efflux-deficient E. coli DRC39 – strain DRC39, OD650, 24 h, E. coli filamentation inducers, primary screen (AID 1178);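 note: growth measured as culture turbidity by optical density at 650 nm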; settings: E. coli DRC39 acrAB, higher = more signal, called active from +8 up or from −8 down
[16] = growth of efflux-deficient E. coli DRC39 – strain DRC39, OD650, 48 h, E. coli filamentation inducers, primary screen (AID 1179);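 note: screen aims at cell division blockers that make cells filament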; settings: E. coli DRC39 delta-acrAB growth, higher = more signal, called active from +8 up or from −8 down
[17] = viability profiling in RPMI8226 myeloma cells – cell-based, resazurin fluorescence, basal, 24 h, PK04 Diversity Set, profiling panel (AID 1180); settings: higher = more signal;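 note: RPMI8826 multiple myeloma cell line at 5000 cells per well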
[18] = molecular target: E3 ubiquitin-protein ligase XIAP (Homo sapiens) (UniProt P98170); test: small molecules binding XIAP protein – biophysical, small-molecule microarray, fluorescence 635 nm, primary screen (AID 1181); settings: higher = more signal;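 note: score merges 667 nm emission and signal to noise over triplicate slides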
[19] = test system: XIP peptide (Xip251-270) binding; test: XIP fragment 251-270 binding compounds – biochemical, small-molecule microarray, fluorescence 635/667 nm, 0.1 µg/mL protein, primary screen (AID 1182); settings: fluorescent protein binding, 635 nm, higher = more signal, called active from +8 up or from −8 down
XIP peptide (Xip251-270) = test: compounds binding XIP fragment 251-270 – biochemical, small-molecule microarray, fluorescence 635/667 nm, 0.5 µg/mL protein, primary screen (AID 1183); settings: fluorescence 635 nm, higher = more signal

Sequence of E3 ubiquitin-protein ligase XIAP (Homo sapiens) (P98170 whole entry, looked up, the tested form may be a part): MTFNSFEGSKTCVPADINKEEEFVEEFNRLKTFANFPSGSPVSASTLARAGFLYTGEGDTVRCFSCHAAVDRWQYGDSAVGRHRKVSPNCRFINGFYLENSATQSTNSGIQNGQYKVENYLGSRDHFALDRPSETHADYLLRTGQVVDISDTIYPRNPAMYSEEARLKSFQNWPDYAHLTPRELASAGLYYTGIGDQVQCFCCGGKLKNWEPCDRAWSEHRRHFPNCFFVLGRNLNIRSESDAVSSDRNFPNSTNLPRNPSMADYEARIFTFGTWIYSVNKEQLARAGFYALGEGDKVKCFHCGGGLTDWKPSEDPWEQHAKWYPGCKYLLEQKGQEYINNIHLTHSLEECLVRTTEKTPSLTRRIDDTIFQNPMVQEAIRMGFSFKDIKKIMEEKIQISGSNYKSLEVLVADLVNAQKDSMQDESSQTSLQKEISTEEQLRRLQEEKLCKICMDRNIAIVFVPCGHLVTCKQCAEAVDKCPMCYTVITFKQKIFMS
Sequence of Dihydroorotate dehydrogenase (quinone), mitochondrial (Plasmodium falciparum (isolate 3D7)) (Q08210 whole entry, looked up): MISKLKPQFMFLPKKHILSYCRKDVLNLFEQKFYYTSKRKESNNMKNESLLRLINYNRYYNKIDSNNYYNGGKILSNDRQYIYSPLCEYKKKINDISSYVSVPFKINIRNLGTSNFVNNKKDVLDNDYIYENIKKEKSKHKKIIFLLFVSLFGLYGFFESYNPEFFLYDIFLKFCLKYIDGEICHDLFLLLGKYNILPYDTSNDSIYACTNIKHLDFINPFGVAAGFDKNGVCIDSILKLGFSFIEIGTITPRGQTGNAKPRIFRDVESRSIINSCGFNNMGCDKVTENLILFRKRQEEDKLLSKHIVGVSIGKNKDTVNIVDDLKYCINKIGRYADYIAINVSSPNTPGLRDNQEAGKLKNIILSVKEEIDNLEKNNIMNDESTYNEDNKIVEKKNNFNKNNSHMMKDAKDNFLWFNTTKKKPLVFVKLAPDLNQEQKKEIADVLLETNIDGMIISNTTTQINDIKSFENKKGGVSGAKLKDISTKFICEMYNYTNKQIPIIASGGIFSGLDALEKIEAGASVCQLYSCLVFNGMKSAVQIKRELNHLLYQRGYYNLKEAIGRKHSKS

SMILES	z-score [1]	z-score [2]	z-score [3]	z-score [4]	z-score [5]	z-score [6]	z-score [7]	z-score [8]	z-score [9]	z-score [10]	z-score [11]	z-score [12]	composite z-score [13]	z-score [14]	z-score [15]	z-score [16]	z-score [17]	composite z-score [18]	composite z-score [19]	composite z-score (XIP peptide (Xip251-270))
NCCCCCCNC(=O)[C@@H]1C[C@@H]2C(=O)N[C@@H](Cc3ccccc3)C(=O)N2[C@@H]1c1ccc(O)cc1	1.09	-0.46	0.0892	-0.141	0.666	-0.386 (inactive)	0.0478	0.188	1.19 (inactive)	0.368	-1.77 (inactive)	1.38 (inactive)	0.687 (inactive)	-0.509 (inactive)	0.236 (inactive)	0.476 (inactive)	1.53	-0.305	0.208 (inactive)	0.225
CC(C)(C)OC(=O)CC[C@@]12N=C(c3ccc(OCCCO)cc3)O[C@@H]1c1ccccc1CN(Cc1ccccc1)C2=O	1.52	-1.46	-3.12	-4.06	0.528	0.547 (inactive)	-1.2	-1.07	-0.624 (inactive)	-0.232	1.13 (inactive)	-3.4 (inactive)	0.714 (inactive)	3.15 (inactive)	1.21 (inactive)	0.199 (inactive)	-2.12	0.286	-0.127 (inactive)	0.687
COc1ccc([Si](C)(C)[C@H]2[C@H](CC(=O)N(CCO)Cc3ccccc3)O[C@@]3(C(=O)N(Cc4cccc(N5C(=O)COc6ccccc65)c4)c4ccccc43)[C@@H]2C)cc1	0.446	-0.647	-0.945	-2.66	0.502	1.2 (inactive)	-0.943	-0.397	-0.899 (inactive)	0.0785	0.337 (inactive)	-1.48 (inactive)	-0.149 (inactive)	2.62 (inactive)	2.07 (inactive)	2.13 (inactive)	-2.97	0.0727	1.65 (inactive)	0.727
CC1CC/C=C\[C@H]2OC34C=CCN(C(C)C)C(=O)[C@H]3N(C(CO)C(C)C)C(=O)[C@@H]4C2C(=O)O1 (stereo not given in full)	0.252	-0.0224	1.4	0.652	0.686	1.39 (inactive)	-0.723	1.62	0.351 (inactive)	0.788	-0.718 (inactive)	1.15 (inactive)	-1.87 (inactive)	-0.488 (inactive)	1.36 (inactive)	1.46 (inactive)	0.838	-0.194	0.0648 (inactive)	-1.15
CCCCC(=C=CC[C@H](O)c1cccc(OCCO)c1)CCO	1.07	-0.693	-1	-0.257	0.733	0.439 (inactive)	0.12	-0.0531	1.7 (inactive)	0.529	-1.41 (inactive)	1.31 (inactive)	-0.802 (inactive)	-0.114 (inactive)	1.3 (inactive)	0.749 (inactive)	0.837	0.0458	0.511 (inactive)	-0.97
O=C1O[C@@H](c2ccccc2)[C@@H](c2ccccc2)N2[C@@H](c3ccc(OCCO)cc3)[C@]3(C(=O)Nc4ccc(C#CC5(O)CCCCCC5)cc43)[C@@H](C(=O)NC[C@H](O)c3ccccc3)[C@H]12	1.71	0.394	-0.987	0.208	-1.7	0.548 (inactive)	-0.535	-0.197	0.883 (inactive)	0.18	0.842 (inactive)	0.786 (inactive)	0.935 (inactive)	2.1 (inactive)	1.06 (inactive)	1.12 (inactive)	0.966	-0.304	0.673 (inactive)	0.819
CCCCC(=C=CC[C@@H](O)c1ccc(OCCO)cc1)C[C@@H](O)c1cc(Cl)cc(Cl)c1O	1.37	0.652	-3.38	-3.4	-0.376	1.43 (inactive)	-0.0474	0.781	2.58 (inactive)	2.12	-5.94 (inactive)	0.199 (inactive)	-2.43 (inactive)	-3.1 (inactive)	3.34 (inactive)	2.27 (inactive)	0.285	0.0394	0.925 (inactive)	0.365
COc1ccc(C#Cc2ccc3c(c2)[C@]2(C(=O)N3)[C@H](c3ccc(O)cc3)N3[C@H](c4ccccc4)[C@H](c4ccccc4)OC(=O)[C@H]3[C@@H]2C(=O)N2CCN(c3ncccn3)CC2)cc1	1.37	0.385	-0.233	-0.474	-0.16	1.57 (inactive)	-0.719	0.463	0.682 (inactive)	-0.169	0.0719 (inactive)	0.95 (inactive)	0.848 (inactive)	0.537 (inactive)	0.0488 (inactive)	0.255 (inactive)	1.19	-0.0062	1.62 (inactive)	0.388
COC(=O)C(CC#Cc1ccc2c(c1)[C@]1(C(=O)N2)[C@H](C(N)=O)[C@H]2C(=O)O[C@H](c3ccccc3)[C@H](c3ccccc3)N2[C@@H]1c1ccc(O)cc1)C(=O)OC	0.915	0.72	0.555	-1.42	-2.22	-0.2 (inactive)	-1.17	1.25	1.16 (inactive)	0.259	-1.26 (inactive)	1.52 (inactive)	-0.0538 (inactive)	0.208 (inactive)	0.105 (inactive)	0.572 (inactive)	1.27	0.0239	1.07 (inactive)	-1.13
COCCOC(=O)N1C(=O)[C@@]2(c3cc(C#CC4(O)CCCCCC4)ccc31)[C@H](c1ccccc1OCCO)N1[C@H](c3ccccc3)[C@H](c3ccccc3)OC(=O)[C@H]1[C@@H]2C(=O)Nc1nc2ccccc2s1	1.65	-0.133	-2.71	-4.28	-2.52	1.52 (inactive)	-1.14	-0.807	0.611 (inactive)	0.189	1.15 (inactive)	-0.326 (inactive)	0.764 (inactive)	2.77 (inactive)	-0.0438 (inactive)	0.61 (inactive)	-0.346	-0.0765	1.65 (inactive)	0.649
CC(C)(C)OC(=O)CC[C@]1(C(=O)NCc2ccccc2)COC(c2ccc(OCCCO)cc2)=N1	0.978	-0.346	0.614	0.554	-0.0474	0.186 (inactive)	-0.291	0.931	1.72 (inactive)	0.931	-1.67 (inactive)	1.65 (inactive)	-1.28 (inactive)	-1.23 (inactive)	1.38 (inactive)	0.233 (inactive)	1.57	0.141	1.45 (inactive)	0.0144
C=CC[C@@H](OC(=O)Nc1ccc(SC)cc1)c1ccc(OCCO)cc1	0.344	-0.0505	-0.2	0.0111	-2.22	0.812 (inactive)	0.561	-0.774	0.364 (inactive)	0.537	-5.16 (inactive)	0.822 (inactive)	-1.13 (inactive)	-0.0086 (inactive)	1.28 (inactive)	0.899 (inactive)	0.301	-0.0773	1.08 (inactive)	-0.689
CCCCCN1CC=CC23O[C@@H]4/C=C\CCC(C)OC(=O)C4[C@H]2C(=O)N(CCCO)[C@@H]3C1=O (stereo not given in full)	1.42	0.495	-1.25	0.279	0.197	0.399 (inactive)	0.318	0.962	0.427 (inactive)	0.605	-1.26 (inactive)	1.5 (inactive)	0.564 (inactive)	-0.599 (inactive)	1.54 (inactive)	1.11 (inactive)	1.4	-0.0351	0.156 (inactive)	-0.827
CCOC(=O)C[C@H]1[C@H](OC(=O)Cc2ccc3c(c2)OCO3)[C@@H](NC(=O)c2ccc3ccccc3c2)c2cc(OCCCO)ccc2N1C(=O)c1ccc2ccccc2n1	0.898	1.94	-0.144	0.934	2.77	3.13 (inactive)	0.319	1.64	1.09 (inactive)	1.36	-1.73 (inactive)	-0.0816 (inactive)	0.623 (inactive)	-4.07 (inactive)	1.23 (inactive)	0.0331 (inactive)	-0.375	0.128	0.467 (inactive)	-0.275
